Screening results (PubChem)
Hits are enriched below; roughly 2.4% of the tested compounds scored in any of these assays.
POLI inh – blocks human DNA polymerase iota activity. Q9UNA4. Pol iota fluorescent replication assay, 10 min. Potency, µM (doses to about 115 µM), for the others: at the top dose activity, negative = inhibition, most hits filed as inhibitors. 390,000 tested, 1% active
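Pol iota at 10 nM preincubated 15 min with compounds at room temperature; reaction started with fluorescent substrate, 50 nM final. Fluorescence read kinetically at 0 and 10 min; buffer-only wells as negative control.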
POLK inh – DNA polymerase kappa (human) inhibition; purified Pol kappa, fluorescent DNA synthesis assay, 10 min; Potency, µM (doses to about 107 µM), for the others: at the highest dose activity, negative = inhibition, actives largely listed as inhibitors; 400,000 tested, 0.53% active; Q9UBT6; AID 588579; also: % is scaled to controls: 0 for no effect and ±100 for the full control effect
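Enzyme at 10 nM met test compounds for 15 min at room temperature. Substrate addition (50 nM final) began the reaction, which was monitored by fluorescence at 0 and 10 min.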
Pol eta inh – blocks human DNA polymerase eta activity; AID 588591; Potency, µM (top dose mostly 114 µM), without a hit: top-dose activity change, negative = inhibition, hits mostly inhibitors; 390,000 tested, 1.2% active; recombinant Pol eta, fluorescent DNA replication assay; also: % is scaled to controls: 0 for no effect and ±100 for the full control effect
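Fluorescent replication assay: 50 nM final substrate added after a 15 min room-temperature compound preincubation with 10 nM enzyme. Signal taken at 0 min and again at 10 min.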
WRN inhibitor – blocks human WRN helicase. Q14191. WRN helicase unwinding, fluorescent forked duplex, kinetic. Potency, µM (highest dose often 114 µM), for inactives: top-dose activity change, negative = inhibition, most hits filed as inhibitors. 360,000 tested, 0.46% active; also: % is scaled to controls: 0 for no effect and ±100 for the full control effect; nearly all actives have a fitted effect of over 55% in size
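Kinetic fluorescence helicase assay: unwinding of a quenched forked DNA duplex (100 nM final) with 2 mM ATP final raises red fluorescence (525/598 nm). Compounds sat 15 min at room temperature with 20 nM WRN beforehand.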
FEN1 inhibitor – blocks human flap endonuclease 1; Recombinant FEN1 flap cleavage, fluorescence, 15 min; 390,000 tested, 0.35% active; P39748; AID 588795; Potency, µM (doses to about 114 µM), for inactives: at the top dose activity change, negative = inhibition, actives largely listed as inhibitors; also: % is scaled to controls: 0 for no effect and ±100 for the full control effect; nearly all actives have a fitted effect of over 65% in size
Target sequence (P39748 whole entry, looked up): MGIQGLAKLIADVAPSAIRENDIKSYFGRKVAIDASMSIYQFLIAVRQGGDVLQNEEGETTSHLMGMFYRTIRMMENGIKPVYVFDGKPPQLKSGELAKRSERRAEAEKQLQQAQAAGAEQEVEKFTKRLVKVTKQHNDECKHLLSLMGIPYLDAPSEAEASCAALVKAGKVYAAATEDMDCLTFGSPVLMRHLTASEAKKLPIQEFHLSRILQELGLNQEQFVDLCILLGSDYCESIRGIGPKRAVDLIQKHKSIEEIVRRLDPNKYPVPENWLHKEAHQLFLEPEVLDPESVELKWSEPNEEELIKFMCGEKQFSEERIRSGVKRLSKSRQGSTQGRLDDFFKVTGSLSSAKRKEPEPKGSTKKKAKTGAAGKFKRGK
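In this screen, 50 nM flap DNA substrate was added to 10 nM FEN1 pretreated with compound for 15 min at room temperature; cleavage was followed with reads at 0 and 15 min, and Hill fitting gave concentration–response parameters.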
POLB inh – DNA polymerase beta (human) inhibition; Potency, µM (titrated, usually from 114 µM), without a hit: at the highest dose activity change, negative = inhibition, most hits filed as inhibitors; 340,000 tested, 1.3% active; P06746; Pol beta primer extension/strand displacement, fluorescence kinetic; also: % is scaled to controls: 0 for no effect and ±100 for the full control effect
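Reaction started by 50 nM substrate onto compound-treated Pol beta (10 nM, 15 min preincubation, room temperature); plates read at 0 min and 10 min. Normalized concentration-effect data fitted by four-parameter Hill equation.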
* = called active by the depositor; [ ] = dose if it differs, or a comment. Calls follow the shape of the dose curve; as a rule, active = well fitted curve in the direction sought with a large enough effect; inconclusive = small, poorly fitted or top-dose-only effect, or another doubt; inactive = no such curve, though single readings can be large; an effect the other way counts as inactive or inconclusive. Potency is read from the fitted curve at half-maximal effect.

For Fc1ccc2[nH]c3c(N4CCc5ccccc5C4)ncnc3c2c1 the results were POLI inh -14%, POLK inh -11%, Pol eta inh -17%, WRN inhibitor -25%, FEN1 inhibitor -1% and POLB inh 14µM*.
Screening O=C(Nc1ccc(Cl)c(-c2nc3cc(Cl)ccc3o2)c1)c1cc([N+](=O)[O-])ccc1N1CCOCC1 returned POLI inh -13%, POLK inh -13%, Pol eta inh -15%, FEN1 inhibitor 1% and POLB inh 14%.
Screening O=C(Cn1ncn2nc(-c3cccs3)cc2c1=O)NCc1ccccc1Cl returned POLI inh -27%, POLK inh -18%, Pol eta inh -12%, FEN1 inhibitor 15% and POLB inh 2%.
For COc1ccc(OC)c(CCNc2ncnc3onc(C)c23)c1 the results were POLI inh -2%, POLK inh 4%, Pol eta inh 1%, FEN1 inhibitor -13% and POLB inh -10%.
`c1ccc(CN2CCC(N3CCC(N4CCCCCC4)CC3)CC2)cc1` gave POLI inh 124%, POLK inh -6%, Pol eta inh -14%, WRN inhibitor -18%, FEN1 inhibitor -7% and POLB inh 36%.
For COC(=O)c1c(NC(=O)C2CC=CCC2C(=O)O)sc(C(N)=O)c1C (stereo unspecified) the results were POLI inh 14µM*, POLK inh -17%, Pol eta inh inconclusive, WRN inhibitor inconclusive, FEN1 inhibitor 0% and POLB inh 3%.
Screening Nc1cccc2c1C(=O)N(C(=O)/C=C/c1cccc(Br)c1)C2=O returned POLI inh 11µM*, POLK inh -8%, Pol eta inh inconclusive, WRN inhibitor -28%, FEN1 inhibitor -9% and POLB inh 9%.
O=c1cc(CSc2nnnn2-c2ccccc2)nc(Nc2ccc(F)cc2)[nH]1 was read as POLI inh 45µM*, POLK inh inconclusive, Pol eta inh inconclusive, WRN inhibitor -21%, FEN1 inhibitor -7% and POLB inh 45µM*.
Screening Cc1cccc(N2CCN(C3(c4ccccc4)C(=O)c4ccccc4C3=O)CC2)c1C returned POLI inh -10%, POLK inh -6%, Pol eta inh -15%, FEN1 inhibitor -4% and POLB inh -28%.
`Nc1cccc2c1C(=O)N(C(=O)/C=C/c1cccc(F)c1)C2=O` gave POLI inh inconclusive, POLK inh -11%, Pol eta inh inconclusive, WRN inhibitor -22%[11.6 µM], FEN1 inhibitor 7% and POLB inh 14%.
For C#CCN1C(=O)S/C(=C/C=C/c2ccc(N(C)C)cc2)C1=O the results were POLI inh 79µM*, POLK inh -19%, Pol eta inh -19%, WRN inhibitor 35µM*, FEN1 inhibitor inconclusive and POLB inh 2%.
CC[n+]1c(/C=C/c2ccc(OC)c(OC)c2)ccc2ccccc21 was read as POLI inh -1%, POLK inh -9%, Pol eta inh -2%, WRN inhibitor -2%, FEN1 inhibitor -18% and POLB inh inconclusive.
For COc1ccc(Nc2cc(C)nc3c(C)c(C)ccc23)cc1 the results were POLI inh -19%, POLK inh -3%[60.1 µM], Pol eta inh -15%, FEN1 inhibitor inconclusive and POLB inh -27%.
`Cc1c(C(=O)O)cccc1-n1c(C)cc(/C=N/Nc2ccc([N+](=O)[O-])cn2)c1C` gave POLI inh 50µM*, POLK inh 79µM*, Pol eta inh inconclusive, WRN inhibitor -1%[11.6 µM], FEN1 inhibitor -15% and POLB inh 25µM*.
O=C1/C(=C/c2ccco2)SC(=S)N1C1CCS(=O)(=O)C1 (stereo unspecified) was read as POLI inh inconclusive, POLK inh inconclusive, Pol eta inh -8%, WRN inhibitor -21%, FEN1 inhibitor -9% and POLB inh 13µM*.
For CCN(CC)c1ccc(/C=C/c2ccc3ccccc3n2)cc1 the results were POLI inh inconclusive, POLK inh 40µM* and FEN1 inhibitor 45µM*.
For CNc1cccccc1=S the results were POLI inh 10µM*, POLK inh 79µM*, Pol eta inh inconclusive, WRN inhibitor -12%[11.6 µM], FEN1 inhibitor -10% and POLB inh 16µM*.
For CC1(S(=O)(=O)O)CC(=O)c2ccccc2C1=O (stereo unspecified) the results were POLI inh 6.3µM*, POLK inh -16%, Pol eta inh inconclusive, WRN inhibitor -10%[11.6 µM], FEN1 inhibitor inconclusive and POLB inh inconclusive.
For N=c1nc(-c2ccccc2)n(-c2ccccc2)s1 the results were POLI inh -5%, POLK inh -7% and FEN1 inhibitor 89µM*.
Screening O=C(Nc1nc2nc(-c3ccccc3)cc(=O)n2[nH]1)c1ccc(F)cc1 returned POLI inh -6%, POLK inh -22%, Pol eta inh -7%, FEN1 inhibitor 13% and POLB inh -2%.
For Cc1cc(C)n(C(C)CC(=O)NCc2ccc(N(C)C)cc2)n1 (stereo unspecified) the results were POLI inh -18%, POLK inh 0%, Pol eta inh -2%, FEN1 inhibitor 2% and POLB inh -6%.
CCN(C(=O)COC(=O)c1cccnc1)c1cccc2ccccc12 was read as POLI inh -12%, POLK inh -8%, Pol eta inh -3%, WRN inhibitor -9% and FEN1 inhibitor -17%.
CCN(CC)C(=O)CSc1nc2ccc(NC(=O)CSc3nnc(N)s3)cc2s1 was read as POLI inh 13µM*, POLK inh inconclusive, Pol eta inh 11µM*, WRN inhibitor -19%[57.1 µM], FEN1 inhibitor -16% and POLB inh 32µM*.
